HT1080 IDH1KD tx: qHTS for induction of synthetic lethality in tumor cells producing 2HG: qHTS for the HT-1080-IDH1KD cell line; HT-1080 IDH1 knockdown viability, ATP luminescence, 48 h; Potency, µM (top dose mostly 46.1 µM), for the others: top-dose activity, negative = toxicity, usual class: cytotoxic; 360,000 compounds, 2% hits; AID 686971, 2013;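 also: potency is read from the fitted curve at half-maximal effect; 0% = DMSO wells and -100% = cell-free medium wells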
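Using the IDH1-knockdown HT-1080 line run in the same batch and compound series as the NT line, viability after 48 h at 37 °C was determined by CellTiter-Glo luminescence and expressed as % activity.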
TDP1 cell noCPT: qHTS for Inhibitors of human tyrosyl-DNA phosphodiesterase 1 (TDP1): qHTS in cells in absence of CPT; 420,000 compounds, 15% hits; DT40 Tdp1-/- hTDP1 cells, no CPT, ATP luminescence, 48 h; Potency, µM (series often up to 46.2 µM), without a hit: top-dose activity change, negative = growth inhibition, most hits filed as inhibitors; also: potency is read from the fitted curve at half-maximal effect; nearly all actives have a fitted effect of over 55% in size
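Camptothecin absent (DMSO only). Human TDP1-complemented DT40 knockout cells, 400 cells/well, 37 °C for minimum 48 hr; ATP measured via CellTiter-Glo, 30 min dark incubation, luminescence.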
IL-1B inflam inh: qHTS for Inhibitors of Inflammasome Signaling: IL-1-beta AlphaLISA Primary Screen; activity change, % at 57.5 µM; AID 743279, 2014; THP-1 LPS/ATP IL-1B secretion, AlphaLISA, 16 h; hits give low values; 360,000 compounds, 4.7% hits; in the data active = activity change below about -50%; inconclusive = mostly about -30% to -49%
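THP-1 cells pretreated 1 hr with compounds (up to 57.5 uM final), then stimulated with LPS (250 ng/mL final) plus ATP (1.25 mM final); secreted IL-1B measured by AlphaLISA after 16 hr, decreased signal indicating inhibition.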
HT1080NT lethal: qHTS for induction of synthetic lethality in tumor cells producing 2HG: qHTS for the HT-1080-NT fibrosarcoma cell line; 360,000 compounds, 1.6% hits; Potency, µM (top dose mostly 46.1 µM), without a hit: at the highest dose activity, negative = less viability, usual class: cytotoxic; HT-1080-NT fibrosarcoma viability, CellTiter-Glo ATP luminescence, 48 h;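 also: NT is the 2HG producing partner of a matched IDH1 knockdown line; potency is read from the fitted curve at half-maximal effect; 0% = DMSO-treated cells and -100% = media-only wells without cells; nearly all actives have a fitted effect of over 55% in size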
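Toxicity toward the 2HG-producing NT line was scored as %Activity, normalised to DMSO and no-cell wells, from CellTiter-Glo luminescence after 48 hours' treatment.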
ALOX12 inh: Primary qHTS assay for inhibitors of human arachidonate 12S-lipoxygenase (ALOX12): Round 2 | Potency, µM (top dose mostly 108 µM), inactives show top-dose activity change, negative = inhibition, usual class: inhibitors | AID 1671190, 2021 | purified 12hLO, xylenol orange hydroperoxide absorbance | 580,000 compounds, 1.1% hits; also: potency is read from the fitted curve at half-maximal effect
Target sequence (P18054 whole entry, looked up): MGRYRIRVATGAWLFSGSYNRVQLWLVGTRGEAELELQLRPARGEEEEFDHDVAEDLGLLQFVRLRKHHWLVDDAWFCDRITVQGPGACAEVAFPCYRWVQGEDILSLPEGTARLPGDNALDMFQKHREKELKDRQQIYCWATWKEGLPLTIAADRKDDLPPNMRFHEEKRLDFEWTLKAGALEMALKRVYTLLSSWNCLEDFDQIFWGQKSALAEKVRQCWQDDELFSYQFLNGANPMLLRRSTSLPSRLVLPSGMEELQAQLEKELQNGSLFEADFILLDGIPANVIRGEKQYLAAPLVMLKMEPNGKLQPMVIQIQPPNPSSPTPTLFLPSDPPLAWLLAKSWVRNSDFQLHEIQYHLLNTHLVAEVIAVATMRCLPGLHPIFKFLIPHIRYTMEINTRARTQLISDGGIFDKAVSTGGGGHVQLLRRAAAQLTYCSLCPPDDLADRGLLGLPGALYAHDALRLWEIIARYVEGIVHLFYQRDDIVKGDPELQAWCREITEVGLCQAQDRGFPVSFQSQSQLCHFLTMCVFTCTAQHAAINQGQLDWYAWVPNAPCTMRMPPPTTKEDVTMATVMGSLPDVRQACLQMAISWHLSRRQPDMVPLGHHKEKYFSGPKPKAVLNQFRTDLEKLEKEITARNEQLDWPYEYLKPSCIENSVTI
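Hydroperoxide product was detected by ferrous iron/xylenol orange as the 573 to 405 nm absorbance ratio. Arachidonic acid at 40 uM (final) was turned over for 30 min at room temperature by 150 nM human 12hLO, pH 7.0 Hepes buffer, after 15 min compound preincubation.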
TDP1 cell CPT: qHTS for Inhibitors of human tyrosyl-DNA phosphodiesterase 1 (TDP1): qHTS in cells in presence of CPT; 420,000 compounds, 12% hits; chicken DT40 Tdp1-/-;hTDP1 cells + 20 nM CPT, ATP luminescence, 48 h; Potency, µM (series often up to 46.2 µM), for inactives: at the highest dose activity change, negative = growth inhibition, actives largely listed as inhibitors; AID 686979, 2013; also: potency is read from the fitted curve at half-maximal effect; nearly all actives have a fitted effect of over 55% in size
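Chicken DT40 Tdp1-/- cells complemented with human TDP1, 400 cells/well, exposed to compounds plus 20 nM camptothecin for at least 48 h at 37 C; viability read as ATP content by CellTiter-Glo luminescence.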
An asterisk follows results filed as active; ? = inconclusive; . = no result given; [ ] = remark or other dose. The entries come from a sample that favours hits as a whole. Unless noted, calls follow the shape of the dose curve; as a rule, active = well fitted curve in the direction sought with a large enough effect; inconclusive = small, poorly fitted or top-dose-only effect, or another doubt; inactive = no such curve, though single readings can be large; an effect the other way counts as inactive or inconclusive. Unless noted, % is scaled to controls: 0 for no effect and ±100 for the full control effect.

SMILES | HT1080 IDH1KD tx | TDP1 cell noCPT | IL-1B inflam inh | HT1080NT lethal | ALOX12 inh | TDP1 cell CPT
Cc1ccc2c(C)nc(N/C(N)=N/S(=O)(=O)c3ccc([N+](=O)[O-])cc3)nc2c1 | -9% | ? | -1 | -12% | -2% | ?
CCCNC(=O)Cn1ncc2c3ccccc3n(CCC)c2c1=O | . | 15µM* | . | . | -13% | ?
Cc1cc(C(F)(F)F)nn1Cc1ccc(C(=O)NCc2ccco2)o1 | ? | 13µM* | -19 | -1% | 4% | 16µM*
Cc1ccc(C(=O)/C=C/c2ccc3ncccc3c2)cc1 | -24% | 29µM* | -58* | -13% | -16% | 18µM*
Cc1ccc(Cn2c(=O)n(C)c(=O)c3sccc32)cc1 | 4% | ? | 17 | 1% | 5% | ?
Cc1nc2ccccc2c(C)c1C(=O)NC1CCCCC1 | . | . | . | . | 6% | .
O=C(CSC1=NCCS1)Nc1ccc2ccccc2c1 | 24% | -8% | -28 | -8% | -9% | 2%
COc1cccc(C(=O)N2CCc3nc(-c4ccccc4)nc(-c4ccc(Cl)cc4)c3C2)c1 | . | . | . | . | 5% | .
CCSc1nnc(NC(=O)CSc2nc3c(c(=O)n2CC)SC(C)C3)s1 (stereo unspecified) | 3% | 8.2µM* | 53 | 2% | 0% | 13µM*
COc1cc2ncnc(NCc3ccccc3C)c2cc1OC | 8% | ? | -15 | 3% | 1% | ?
COC(=O)C1=C(N)Oc2cc(C)n(Cc3ccccc3)c(=O)c2C1c1ccccc1OC (stereo unspecified) | . | . | . | . | -12% | .
O=C(O)C(c1c[nH]c2ccc(Cl)cc12)N1CCN(c2cccc(Cl)c2)CC1 (stereo unspecified) | . | . | . | . | -18% | .
O=C(Cc1coc2ccc3ccccc3c12)Nc1nnc(C2CC2)s1 | ? | 23µM* | 29 | -21% | -14% | ?
Cc1cccnc1Nc1nc(-c2ccc(O)c(O)c2)cs1 | -22% | 3.7µM* | 0 | -29% | 2.8µM* | 3.3µM*
Cc1cccc(-c2noc(-c3ccc(Br)cc3)n2)c1 | . | . | . | . | 14% | .
C[C@H]1COc2cc(N3CCN(Cc4ccccc4F)CC3)ccc2S(=O)(=O)N1 | 0% | -23% | 0 | 6% | ? | -13%
COc1ccc(CNC(=O)c2nn(Cc3ccccc3)c(=O)c3ccccc23)cc1 | . | . | . | . | -7% | .
CN(C)C(=O)CN1CCN(CC2CCCCC2)CC1 | . | . | . | . | 12% | .
Cc1[nH]c2ccc(Cl)cc2c1C(=O)CCl | . | . | . | . | -71% | .
COc1cccc(C(=O)Nc2c(C(N)=O)oc3ccccc23)c1 | 1% | 16µM* | -12 | -10% | 14%[57.4 µM] | ?
Cc1ccc2c(n1)sc1c(-c3ccc(Br)cc3)c(C#N)c(N)nc12 | -27% | 18µM* | -3 | 2% | ? | ?
CC(C)(C)c1cnnn1-c1ccc(NC(=O)c2ccc(Br)o2)cc1 | -20% | -27% | 13 | 4%[9.24 µM] | 14% | -27%
CC(=O)NNC(=S)NC(=O)C(c1ccccc1)c1ccccc1 | ? | 16µM* | 100 | ? | -22% | 8.2µM*
COc1ccc(N/C=C(/C(C)=O)c2ccccc2)cc1 | 4% | -15% | -84* | 0% | 0% | -7%
CCOC(=O)c1ccc(NC(=S)NCc2ccc(F)cc2)cc1 | 1% | ? | 15 | -4% | ? | ?
SMILES | HT1080 IDH1KD tx | TDP1 cell noCPT | IL-1B inflam inh | HT1080NT lethal | ALOX12 inh | TDP1 cell CPT
O=C(c1ccco1)N1CCN(Cc2cccc3ccccc23)CC1 | -25% | ? | -24 | -25% | ? | 8.2µM*
Cc1ccc2nc(-c3ccncc3)cc(C(=O)NCc3cccnc3)c2c1 | . | . | . | . | 6% | .
CCC1(N2CCN(C(=O)Nc3cc(Cl)ccc3OC)CC2)CCN(C(=O)NC)C1 (stereo unspecified) | . | . | . | . | 33% | .
CC1CCCCC1NC(=O)c1c(O)nc2ccccn2c1=O (stereo unspecified) | -1% | 21µM* | 81 | ? | 3% | ?
Cc1ccc(N=Nc2c(N)[nH]n3c(=O)cc(-c4ccccc4)nc23)cc1 | 0% | 15µM* | 5 | 4% | 0% | ?
Cc1ccc(N2CCC3CC2c2cc(-c4ccc(C(F)(F)F)cc4)ccc23)cc1 (stereo unspecified) | 4% | 16µM* | 48 | 0% | 0% | ?
Cc1ccc(NC(=O)c2cccc(NC(=O)N3CCSc4ncccc43)c2)cc1F | . | -25% | . | . | ? | -19%
O=C(CN1C(=O)COc2ccc(S(=O)(=O)N3CCCCC3)cc21)NCCc1ccc(Cl)cc1 | . | 18µM* | . | . | -19% | ?
COCCCNC(=O)c1nc(-c2cccc3[nH]ccc23)no1 | . | . | . | . | 16% | .
Cc1ccc(CN(C)CC(=O)NC(C)c2ccccc2C)o1 (stereo unspecified) | . | . | . | . | -58% | .
Cc1nc(Sc2nnnn2C2CC2)c2c(-c3ccccc3)csc2n1 | . | 11µM* | . | . | . | ?
COc1ccc(S(=O)(=O)N2CCCCC2c2cc(C(=O)Nc3ccccc3)no2)cc1 (stereo unspecified) | 4% | -25% | 0 | ? | 0% | -18%
CCOc1ccccc1CNCc1c(C(=O)O)n(Cc2ccc(F)cc2)c2cc(C)ccc12 | . | 5.8µM* | . | . | -27% | 13µM*
O=C(NC1CC1)C1=C[C@H](c2ccccc2)C[C@H](OCc2ccc(CO)cc2)O1 | -4% | ? | -24 | 3% | 2% | ?
CCCN(CC1CCOC1)C(=O)Nc1ccc2c(c1)OCCO2 (stereo unspecified) | . | . | . | . | 38% | .
COc1ccc(CN2CCCC(C(=O)c3ccc(SC)cc3)C2)cc1Cn1cccn1 (stereo unspecified) | ? | ? | -96* | ? | 0% | ?
CCC(C)C(=O)NCCc1ccccn1 (stereo unspecified) | . | . | . | . | -14% | .

Screens from PubChem.
